Data published in PubChem BioAssay AID743279 (National Center for Advancing Translational Sciences (NCATS), 2014).
About 17,000 (4.7%) of roughly 360,000 compounds were called active. Not shown: some 5% with an inconclusive outcome. Shown is part of a subset that was picked to be rich in actives. Unmarked numbers belong to inactive results. Rule as the data show it: active = activity change below about -50%; inconclusive = mostly about -30% to -49%; inactive = weaker than that.

experiment: qHTS for Inhibitors of Inflammasome Signaling: IL-1-beta AlphaLISA Primary Screen; conditions: THP-1 LPS/ATP IL-1B secretion, 16 h; at 57.5 µM, hits give low values
Method in brief: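 THP-1 cells pretreated 1 hr with compounds (up to 57.5 uM final), then stimulated with LPS (250 ng/mL final) plus ATP (1.25 mM final); secreted IL-1B measured by AlphaLISA after 16 hr, decreased signal indicating inhibition.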
% is scaled to controls: 0 for no effect and ±100 for the full control effect.

Row | SMILES | activity change
1 | COc1ccc(C(NC(=O)C2CCN(CCCc3ccccc3)CC2)c2cccs2)cc1 (stereo unspecified) | -24%
2 | O=C(NCc1ccc(F)cc1)c1cc(C2CCCCN2C(=O)C2CCCCC2)on1 (stereo unspecified) | -0.0267%
3 | CC(C)c1ccc(N2CC(C(=O)Nc3nccs3)CC2=O)cc1 (stereo unspecified) | -0.66%
4 | CCCOC1CCCN(C(=O)c2cc(COc3cncc(Cl)c3)on2)C1 (stereo unspecified) | 0%
5 | COc1ccc2c(c1)C(=O)Nc1cc(Cl)ccc1N2 | -52.1% (active)
6 | CC(C)c1ccc(CC(=O)N2CCC2(C)C(=O)NS(=O)(=O)c2ccc(C(C)(C)C)cc2)cc1 (stereo unspecified) | 19.2%
7 | COc1ccc(CN(C)C(=O)Cc2c[nH]c3ccccc23)c(OC)c1OC | 5.58%
8 | CC(C)(O)C#Cc1ccc(CN2CCC(CO)(CCc3ccccc3)CC2)cc1 | -1.38%
9 | CCn1nc(C)c(/C=N/NC(=O)Cc2ccc(Cl)cc2)c1C | 14.8%
10 | O=C(COC(=O)/C=C/c1ccc(Cl)cc1)NC1CCS(=O)(=O)C1 (stereo unspecified) | 1.68%
11 | CNCC[C@H](Oc1ccc(C(F)(F)F)cc1)c1ccccc1 | -68.4% (active)
12 | O=C(c1cn2ccccc2n1)N1CCc2c([nH]c3ccccc23)C1c1ccccn1 (stereo unspecified) | -15.2%
13 | COc1ccc(-c2csc(Cc3nc(O)cs3)n2)cc1 | -95.7% (active)
14 | O=C1C(=O)N(c2ccccc2)C(c2ccccc2)C1c1ccccc1 (stereo unspecified) | 5.18%
15 | CCCC1C(c2ccccc2)C(C#N)(C#N)C2(C#N)CC1(N)NC2=O (stereo unspecified) | 3.18%
16 | Clc1ccc2nc(-c3ccccc3)nc(C(Cl)Cl)c2c1 | 42.9%
17 | CC(c1ccccn1)N(CCN(C)C)C(=S)Nc1ccccc1F (stereo unspecified) | 0%
18 | COC(=O)c1ccc2nc(-c3cccc(Br)c3)c(Cc3ccccc3C(F)(F)F)n2c1 | 0%
19 | CC1C(C)N(C(=O)CCl)c2ccccc2N1C(=O)CCl (stereo unspecified) | -101% (active)
20 | CO/N=C/c1ccc(N2CCN(C(=O)c3cccc(Cl)c3)CC2)c([N+](=O)[O-])c1 | -16.9%
21 | CC(=O)Nc1c2c(nn1-c1ccc(C)cc1C)CS(=O)C2 (stereo unspecified) | 13.7%
22 | CCn1c2ccccc2c2cc(NC(=O)COC(=O)c3ccccc3Br)ccc21 | -18.9%
23 | O=C1CCC(C(=O)N2CCC(O)(c3ccccc3)CC2)CN1CCc1ccccc1 (stereo unspecified) | -11.9%

Row | SMILES | activity change
24 | Cc1ccc(-c2c(C)n([O-])c3c([n+]2=O)CCC3)cc1 | 12.3%
25 | C#CCOCCOCCOCCNc1nc(N2CCN(C(=O)Cn3cc(CCO)nn3)CC2)nc(N2CCN(C(=O)[C@H](CCCCN)n3cc(CCCC)nn3)CC2)n1 | 2.45%
26 | Cc1cccc(-c2cnc(C(O)c3ccc4ccccc4c3)[nH]2)c1 (stereo unspecified) | 0%
27 | COc1ccc(CCOC2OC(CO)C(OC(=O)/C=C/c3ccc(O)c(OC)c3)C(O[C@H]3O[C@@H](C)[C@H](O)[C@@H](O)[C@H]3O)C2O)cc1O (stereo partly specified) | 12.4%
28 | O=C(NCc1cccnc1)C(=O)Nc1nc(-c2ccccc2)cs1 | 17.3%
29 | COc1cc(/C=N/NC(=O)Cc2ccccc2)cc(OC)c1OC | 11.4%
30 | O=c1oc2ccccc2cc1-c1csc(Nc2ccc(O)cc2)n1 | -97.2% (active)
31 | COc1ccc(C(=O)c2oc3ccc(Br)cc3c2NC(C)=O)cc1 | -26.9%
32 | Cc1ccccc1N1CCN(Cc2nc(Cc3ccccc3F)no2)CC1 | 15.1%
33 | OCc1ccc(OCCCOc2cccc3cccnc23)cc1 | -1.1%
34 | CCCCCc1c(C)nc(N2CCN(Cc3ccc4c(c3)OCO4)CC2)[nH]c1=O | -0.641%
35 | CCC/C(C)=N\Nc1nc2c(c(=O)n(C)c(=O)n2C)n1C | 6.47%
36 | O=C(NCc1ccccn1)[C@@H]1CCCN1C(=O)[C@@H]1CCCN1C(=O)c1ccccc1 | 0%
37 | Cc1ccc([C@H]2N[C@]3(CCCN(CC4CCCCC4)C3=O)[C@H]3C(=O)N(Cc4ccccc4)C(=O)[C@@H]23)cc1 | -9.33%
38 | COc1ccc(CC(=O)Nc2nc(-c3ccc(F)c(F)c3)cs2)cc1OC | -67.5% (active)
39 | O=C(Nc1cccnc1)c1cc([N+](=O)[O-])ccc1Cl | 0%
40 | CCN(C(=O)c1ccc(Br)cc1)c1ccccc1 | -9.85%
41 | COc1cc(Cn2c3ccc(NC(=O)CC(C)c4ccccc4)cc3c(=O)n2C)ccc1F (stereo unspecified) | -18%
42 | COc1cccc2cc(C(=O)NCc3ccc(C)cc3)c(=N)oc12 | -59.4% (active)
43 | CC(=O)Nc1ccccc1OC(=O)N1CCOCC1 | 4.54%
44 | Cc1nn(-c2ccccc2)nc1C(=O)OCC(=O)N1CCCCC1C (stereo unspecified) | 12%
45 | CC(=O)c1cccc(-c2cnc3c(NC=O)cc(-c4ccccc4Oc4ccccc4)cn23)c1 | 98.2%
46 | CCC(C)NC(=O)c1ccc(N2CCC3(CC2)OCCO3)c([N+](=O)[O-])c1 (stereo unspecified) | 0.859%

Row | SMILES | activity change
47 | COc1cccc(CNc2nc(NCc3ccccc3OC)nc3ccsc23)c1 | -75.5% (active)
48 | CC(=O)Nc1ccccc1OC(C)C(=O)N1CCC(C)CC1 (stereo unspecified) | 26.5%
49 | COc1ccccc1CN1CCN(C(c2ccccc2)c2ccccc2)CC1 | -16.2%
50 | Nc1cccc2c1C(=O)N(Cc1nnc(-c3ccccc3Br)o1)C2=O | -5.13%
51 | COc1ccccc1NC(=O)C[n+]1ccccc1 | 33.7%
52 | O=C1NC[C@@H](c2ccccc2)OC(=O)[C@H](Cc2ccc(F)cc2)CC/C=C/C[C@H]1CC(=O)N(CCO)Cc1ccccc1 | -57.4% (active)
53 | O=C(Nc1ccc(OCCO)cc1)c1csc([C@H]2C[C@H](O)[C@@H](CO)O2)n1 | 4.57%
54 | CCc1noc(C)c1C(=O)OCC(=O)c1ccc(NC(=O)CC(C)C)cc1 | 1.82%
55 | COCCNC(=O)C(c1ccc(C)o1)N(Cc1cccs1)C(=O)c1snc(C(N)=O)c1N (stereo unspecified) | 18.9%
56 | O=S(=O)(Nc1ccc2ccccc2c1)N1CCCCC1 | -5.44%
57 | CC1CCN(C2=NC(=O)/C(=C/c3ccc(O)cc3)S2)CC1 | -16.5%
58 | CNC(=O)c1ccc(CN(C)C(=O)c2cc(C3CC3)nc3c2cnn3C(C)C)cc1 | -23.4%
59 | Cc1ccccc1C(CC(=O)c1cccs1)C(C#N)C#N (stereo unspecified) | -107% (active)
60 | N#Cc1nc(Cc2cccc3ccccc23)oc1NCc1ccc2c(c1)OCO2 | -53.4% (active)
61 | Cc1cc(NC(=O)Nc2ccccc2[N+](=O)[O-])no1 | -17.8%
62 | Cc1cc(C(=O)COc2ccc(Br)cc2F)c(C)n1C1CC1 | -54.4% (active)
63 | CN(C)CCOC(=O)C(c1ccccc1)C1(O)CCCC1 (stereo unspecified) | -8.97%
64 | CC(=O)NCC(=O)N1CCCC(C(=O)c2ccc3c4c(cccc24)CC3)C1 (stereo unspecified) | -13.3%
65 | COc1ccc(Cc2nnc(NC(=O)Cc3cccs3)s2)cc1 | 20.9%
66 | C[C@H]1Cn2cnc(C(=O)N[C@@H](Cc3c[nH]c4ccccc34)C(=O)OC(C)(C)C)c2C(=O)N1 | 33.4%
67 | Cn1c(=O)[nH]c(=O)c2c1nc(NCCCn1ccnc1)n2Cc1cccc(Br)c1 | 58.2%
68 | O=C(CCc1ccc(O)cc1)NN=Cc1cc(Br)ccc1O | 137%
69 | COC(=O)CSc1nnc(NC(=O)CCc2ccccc2)s1 | 12.3%

Row | SMILES | activity change
70 | Cc1ccc(O)c(-c2cc(C(=O)NCc3ccccc3)[nH]n2)c1 | -0.0227%
71 | COc1ccc(CNC(=O)C2(CC3CC(c4ccccc4)=NO3)CCN(C(=O)c3cccc(O)c3)CC2)cc1 (stereo unspecified) | -61.2% (active)
72 | Cc1cccc(NC(=O)c2ccc(COc3ccccc3[N+](=O)[O-])o2)n1 | 6.94%
73 | Nc1scc(-c2ccncc2)c1Cl | -0.276%
74 | COc1ccc(NC(=O)c2cccc(Cl)c2)c[n+]1[O-] | -0.66%
75 | O=C(CSc1nnc(-c2ccncc2)n1-c1ccc(Cl)cc1)Nc1ccc(C(=O)O)cc1 | 8.71%
76 | O=[N+]([O-])c1cc(S(=O)(=O)NCCc2ccccn2)ccc1Cl | -65.1% (active)
77 | COc1ccccc1-n1nnnc1SCC(=O)NC(=O)Cc1ccccc1 | 4.79%
78 | CCCN(C(=O)COC(=O)CNS(=O)(=O)c1ccc(NC(C)=O)cc1)C1CCS(=O)(=O)C1 (stereo unspecified) | 14.5%
79 | COc1ccc(C2N=C(N)N=C(N)N2c2ccccc2)cc1OC (stereo unspecified) | -16.9%
80 | COc1ccc(C)cc1S(=O)(=O)N1CCN(S(=O)(=O)c2cc(C(=O)O)ccc2C)CC1 | 34.7%
81 | O=C(Cn1ccc2cc(S(=O)(=O)N3CCCC3)ccc21)NCc1ccccc1 | 14.2%
82 | O=C(CO/N=C/c1ccc(OC(F)F)cc1)NCc1ccc(F)cc1 | -66.2% (active)
83 | CCOc1ccc2[nH]c(=S)sc2c1 | 32.5%
84 | Cc1nc(N2CCN(c3ccccn3)CC2)c2c(C)c(C(=O)Nc3ccc(F)cc3)sc2n1 | -76.8% (active)
85 | C[C@H]1CN([C@@H](C)CO)C(=O)CCCn2cc(nn2)CO[C@@H]1CN(C)S(=O)(=O)c1cccs1 | 7.03%
86 | CCC1OC(C2CC2)CC2=C1C(=O)OC(C)(C)O2 (stereo unspecified) | 29.6%
87 | COC(=O)[C@]12CCCCC=C1N(Cc1ccco1)C(=O)[C@H](CC(=O)NCCCCc1ccccc1)C2 | 4%
88 | CCOC(=O)CNC(=O)CSc1ncccc1-c1nc2ccccc2[nH]1 | 16.2%
89 | CCOc1ccc(N(C(=O)c2snc(C(N)=O)c2N)C(C(=O)NCC2CCCO2)c2c[nH]c3ccccc23)cc1 (stereo unspecified) | -52.3% (active)
90 | CC1(C)CC(=O)C=C(Nc2ccccc2)C1 | -3.98%
91 | NC(Cc1ccccc1)c1csc(Nc2cc(Oc3ccccc3)ncn2)n1 (stereo unspecified) | 0%
